Each structure is given as a SMILES string. Results filed as inconclusive are left out. Active and inactive are the calls of the source. Calls come from the whole dose curve; as a rule, active = well fitted inhibition curve with a large enough effect; inconclusive = small, poorly fitted or top-dose-only effect; inactive = no such curve, though single readings can be large or run the other way.
% is set by controls: 0 for no effect and ±100 for the full control effect.

The test system of one assay is Zika virus NS2B-NS3 protease (unlinked complex). The experiment in a line: Primary screen GU Rhodamine qHTS for Zika virus inhibitors: Unlinked NS2B-NS3 protease assay (AID 1347159). Note: nearly all actives have a fitted effect of over 60% in size. Note: potency is the fitted concentration of half-maximal effect. Conditions: Recombinant ZIKV NS2B-NS3 protease, Rhodamine110 substrate fluorescence; series mostly up to 107 µM; activity change, negative = inhibition: at the top concentration. Put shortly: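 Compounds, tested up to 114 microM, were incubated for 15 minutes with 25 nM unlinked NS2B-NS3 protease at pH 8.0. Cleavage of 1.5 microM Rhodamine110 substrate was then followed by fluorescence for 15 minutes.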
On to `CC(C)(C)c1cc(C(=O)O)c(NC(=O)Nc2ccc3[nH]ncc3c2)s1`, for which the Potency was 17.8 µM (active). Regarding `CNC(=O)c1ccc2cc(C3(O)CCn4cncc43)ccc2c1` (centres undefined), the “activity change, negative = inhibition” value was 7.5% (inactive). The same measure, in the same setting: in the case of `COc1ccc(Cc2ccc(NC(N)=O)cc2)cc1-c1cccc(Cl)c1` it was 183% (inactive); in that of `CC(C)C(=O)Nc1ncc(-c2cc(C(F)F)nn2-c2c(Cl)cccc2Cl)s1`, 8.89% (inactive); in that of `COc1ccc2c(Oc3ccc(NC(=O)c4c(C)n(CC(C)(C)O)n(-c5ccccc5)c4=O)nc3)ccnc2c1`, 17.6% (inactive).

With `O=C(CCN1CCN(C(=O)OCc2cc(Cl)cc(Cl)c2)CC1)c1ccc2[nH]c(=O)oc2c1`, the Potency is 44.7 µM (active). Take `O=C(NCc1ccccc1)c1csc(Nc2ccncn2)n1`: the “activity change, negative = inhibition” value is -27.1% (inactive). Regarding `COc1ccc(C2Sc3ccccc3N(CCN(C)C)C(=O)C2OC(C)=O)cc1` (centres undefined), the “activity change, negative = inhibition” value is 8.71% [at 57.1 µM] (inactive).

The next assay has as its system Zika virus NS2B-NS3 protease (linked construct). Description: Primary screen NINDS Rhodamine qHTS for Zika virus inhibitors (AID 1347160). Note: nearly all actives have a fitted effect of over 55% in size. Conditions: purified NS2B-NS3 protease, Rhodamine110 substrate fluorescence; series mostly up to 57.1 µM; activity change, negative = inhibition: at the top concentration. Put shortly:
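Percent inhibition, normalized to uninhibited and enzyme-free controls, is fitted to a 4-parameter Hill equation. Fluorescence change comes from a 15-min cleavage of 1.5 microM bis-peptide Rhodamine110 substrate by 25 nM linked NS2B-NS3 at room temperature.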
In general terms: qHTS replaces the single test concentration by a dilution series.
`CNC(=O)c1ccc2cc(C3(O)CCn4cncc43)ccc2c1` (centres undefined): the “activity change, negative = inhibition” value is 5.02% (inactive). Still for that read-out and setting: to `COc1ccc(Cc2ccc(NC(N)=O)cc2)cc1-c1cccc(Cl)c1` belongs -4.87% (inactive). For the compound `CC(C)C(=O)Nc1ncc(-c2cc(C(F)F)nn2-c2c(Cl)cccc2Cl)s1`, the result was inactive. For the compound `COc1ccc2c(Oc3ccc(NC(=O)c4c(C)n(CC(C)(C)O)n(-c5ccccc5)c4=O)nc3)ccnc2c1`, the “activity change, negative = inhibition” value was 113% (inactive). `O=C(NCc1ccccc1)c1csc(Nc2ccncn2)n1`: the “activity change, negative = inhibition” value is 7.72% (inactive). Consider `COc1ccc(C2Sc3ccccc3N(CCN(C)C)C(=O)C2OC(C)=O)cc1` (centres undefined), for which the “outcome” value is “inactive [at 33.1 µM]”.
